CDK5 p35 inh – CDK5/p35 (human) kinase inhibition. AID 488839. hit rate 0.01% among 330,000. Q00535+Q15078. Recombinant CDK5/p35, ADP-Glo luminescence, 60 min. inhibition, % at 10 µM;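 active = highest replicate inhibition of at least 50% and at least 75% of replicates reaching 50%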;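 note: plate controls were DMSO neutral control for no effect and GW8510 at 10 µM for full effect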
esBAF inh – SWI/SNF esBAF complex inhibition. mouse ES cells, Bmi1-luciferase knock-in reporter, 24 h; 100% = twice the neutral-well signal. reporter increase, % at 12.5 µM. hit rate 2% among 350,000; in the data active = activation above about 40%;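 note: 0% = median of the plate's neutral control wells and 100% = double that signal; a rise in the Bmi1 reporter signal indicates esBAF inhibition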
Rtt109 HAT inh – inhibitors of Candida albicans Rtt109/Vps75 histone acetyltransferase; inhibition, % at 34.9 µM; hit rate 0.16% among 330,000; Q5AAJ8; purified Rtt109/Vps75, ThioGlo CoA-SH fluorescence, 4 h;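 active = inhibition of at least 50% in every replicate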
Target sequence (Q5AAJ8 whole entry, looked up): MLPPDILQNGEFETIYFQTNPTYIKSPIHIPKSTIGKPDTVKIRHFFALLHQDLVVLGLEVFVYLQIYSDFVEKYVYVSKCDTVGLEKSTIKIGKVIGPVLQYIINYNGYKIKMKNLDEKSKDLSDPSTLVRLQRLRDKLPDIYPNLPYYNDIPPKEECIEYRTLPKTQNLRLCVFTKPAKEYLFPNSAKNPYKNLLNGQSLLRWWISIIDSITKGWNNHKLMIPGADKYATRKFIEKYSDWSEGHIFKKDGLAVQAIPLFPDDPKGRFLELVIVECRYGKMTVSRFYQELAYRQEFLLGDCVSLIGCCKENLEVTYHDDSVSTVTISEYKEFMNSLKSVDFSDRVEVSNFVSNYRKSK
SMARCA2 activ – activators of SMARCA2 function; hit rate 1% among 370,000; AID 652017; MG213 cells, MMTV-luciferase reporter, dexamethasone, overnight; activation, % at 9.1 µM; in the data active = activation above about 7.8%;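 note: 0% = vehicle wells and 100% = reference activator wells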
dFosB act – activators of mouse delta FosB homodimer; hit rate 0.99% among 340,000; AID 493131; purified delta FosB, TAMRA-CDK5 oligo fluorescence polarization; percent of positive-control signal above neutral wells; P13346; activation, % at 25 µM;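 active = mean activation above about 17%, with every replicate also reaching it, limit read from the data, passing the limit was not always enough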
DYRK1A inh – Dyrk1A (rat) kinase inhibition; ADP-Glo luminescence, NFATc1 peptide; inhibition, % at 12.5 µM; hit rate 0.43% among 310,000; in the data active = inhibition above about 50%;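 note: plate controls were vehicle with enzyme for no effect and no enzyme for full effect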
* marks the source's active call; other numbers are inactive results; ? = inconclusive; / = no result shown. Hits are enriched below; roughly 3.2% of the tested compounds scored in any of these assays.

SMILES	CDK5 p35 inh	esBAF inh	Rtt109 HAT inh	SMARCA2 activ	dFosB act	DYRK1A inh
Cc1cccc2sc(N(CCN(C)C)C(=O)c3ccc4ccccc4c3)nc12	1	-1	24	0	7	-5
Cc1cc(C(=O)N(C)CC2CCCN(CCc3ccc(F)cc3)C2)c(C)o1 (centres undefined)	1	-6	-5	3	-5	-3
O=C(Nc1ccc(Br)cc1Cl)c1ccc2c(=O)n3c(nc2c1)CCC3	1	/	2	0	-16	13
COc1ccc(C2=Cc3ccc(OC(C)=O)cc3OC2)cc1	-1	78*	-9	7	-2	-1
CCNC(=O)C[C@H]1CC[C@@H]2[C@@H](COc3ccc(NC(=O)c4cc(C)on4)cc3C(=O)N2C)O1	/	-2	/	/	/	/
Nc1cc2c(cc1Cl)-c1ccc(Cl)cc1C2	/	59*	/	0	/	/
Cc1ccc(C)c(NC(=O)c2cc(-c3cc(C)ccc3O)n[nH]2)c1	1	50*	4	2	-8	-9
O=C1N=C(N2CCOCC2)S/C1=C1\C(=O)N(Cc2ccccc2)c2ccccc21	-1	52*	-4	1	0	3
Cn1c(CN2CCCCC2)nc2cc(NC(=O)c3ccc(Cl)cc3)ccc21	0	?	-8	-7	-12	0
CCOc1cccc2sc(N(CCN(C)C)C(=O)c3cc4ccccc4cc3OC)nc12	0	-3	36	-1	?	4
COc1ccc(NC(=O)CCCNC(=O)Cn2cnc3sc(C)c(C)c3c2=O)cc1OC	-2	4	-8	-3	6	-1
C[C@H](CO)N1C[C@H](C)[C@@H](CN(C)C(=O)Cc2cccnc2)Oc2ncc(/C=C/c3ccccc3)cc2C1=O	/	-8	/	/	/	/
O=C(NC1CCCC(C(F)(F)F)C1)c1ccc([N+](=O)[O-])o1 (centres undefined)	-6	19	3	7.9*	-6	2
CC1=CC(C)(C)N=C(Nc2ccc(C)cc2)S1	0	46*	24	1	-6	1
CC(C)Cc1ccc(-c2cc3nc(NCC4CC4)ccn3n2)cc1	/	83*	/	-1	/	/
O=C(Nc1ccc2c(c1)OCO2)c1ccc(Cl)nc1	4	/	5	4	8	7
O=C(Nc1ccc(NC(=O)C2CCCCC2)nc1)c1ccccn1	1	47*	7	3	-2	-4
CN(C)CC(=O)Nc1ccc2c(c1)[C@@H]1C[C@@H](CC(=O)NCc3ccncc3)O[C@@H](CO)[C@@H]1O2	/	-2	/	/	/	/
C=CCc1cccc(/C=N/NC(=O)c2ccc3nc[nH]c3c2)c1O	-2	-24	-1	-4	19*	-6
NC(=O)c1c(NC(=O)Cn2nc(C(=O)O)c3ccccc3c2=O)sc2c1CCCC2	-1	-2	12	0	91*	-9
O=C(CSc1cn[nH]n1)Nc1cccc(C(=O)O)c1	2	1	81*	-1	5	-3
COc1ccc(C2=Nc3cccc4cccc(c34)N2)cc1	1	-22	7	-1	55*	-4
O=C(C[C@@H]1C[C@H]2c3cc(NC(=O)Nc4ccccc4F)ccc3O[C@H]2[C@H](CO)O1)NCc1cc(F)ccc1F	/	14	/	/	/	/
O=C1C(C=NCCCn2ccnc2)=C(O)c2ccccc21	0	53*	12	-3	0	32
O=C(Nc1ccccc1)OCCOc1ccccc1Br	-1	45*	7	0	4	/
SMILES	CDK5 p35 inh	esBAF inh	Rtt109 HAT inh	SMARCA2 activ	dFosB act	DYRK1A inh
COc1ccc(/C=C2/SC(=O)N(NS(=O)(=O)c3ccccc3)C2=S)cc1OC	-1	3	79*	2	-3	1
CCOC(=O)N1CCN(c2ccc(C(=O)c3ccccc3)cc2F)CC1	0	56*	9	2	-4	2
CC(=O)Nc1ccc2c(c1)C(=Nc1ccccc1)c1ccccc1-2	2	34	-7	0	-5	7
COc1ccc(-c2ccc3c(c2)[C@H]2[C@H](CCN2C(=O)c2cnccn2)[C@H](CO)N3)cc1	/	0	/	/	/	/
CC(=O)c1cccc(NC(=O)Nc2ccc3c(c2)OCO3)c1	2	52*	1	1	-4	5
COc1ccc2oc3ccc(OC)cc3c(=O)c2c1	1	98*	-61	2	-6	27
O=C(CNC(=O)N1CC(=O)Nc2ccccc21)NCc1ccccc1	-1	-2	-3	0	1	2
c1coc(CNc2c3c(nc4ncnn24)CCCC3)c1	0	/	-1	-2	4	34
c1cc(-c2cc3nc(NCC4CC4)ccn3n2)ccc1OCCN1CCOCC1	/	46*	/	0	/	/
Cc1ccc(C(=O)Nc2nc(C(C)(C)C)cs2)s1	0	66*	6	1	1	7
O=C(Nc1ccccc1)OCCOc1ccccc1	0	52*	2	7	1	3
Cc1ccc(-c2nc3ccc(Cl)cn3c2Cc2ccccc2C(F)(F)F)cc1	/	2	/	1	/	/
O=C(CCCN1C(=O)/C(=C/c2cccs2)SC1=S)Nc1ccccc1O	0	-1	2	-1	34*	-6
COc1ccc(Nc2nc(NCc3ccco3)nc(N)c2[N+](=O)[O-])cc1	/	/	/	-2	/	/
O=C1C2C3C=CC(C4CC34)C2C(=O)N1/N=C/c1c[nH]c2ccccc12 (centres undefined)	-1	57*	19	-2	-4	6
Cc1noc(C)c1S(=O)(=O)N(C)C[C@@H]1Oc2ccc(NC(=O)Cc3ccccc3)cc2CC(=O)N([C@@H](C)CO)C[C@@H]1C	/	-11	/	/	/	/
Cc1cccc(-c2cc3nc(C)cc(NCCCN(C)C)n3n2)c1	2	-8	3	-3	2	1
CC(=O)Nc1ccc(S(=O)(=O)Oc2ccc(/C=C3\SC(N)=NC3=O)cc2)cc1	-1	/	-1	0	130*	3
C/C(=N\Nc1nncc2ccccc12)c1ccc(OCC(=O)N(C)C)cc1	1	33	-2	6	-2	-4
Cc1ccccc1Nc1c(-c2ccc(N3CCOCC3)cc2)nc2ncccn12	-2	53*	17	-1	-11	-3
CC(=O)N(CCC(Cc1ccccc1)c1ccco1)Cc1ccco1 (centres undefined)	-5	1	53*	-4	-14	-1
CC(=NCCCn1ccnc1)C1=C(O)c2ccccc2C1=O	-3	-1	0	2	-21	45
CC(C)NC(=O)N(C)C[C@@H]1OCCCC[C@H](C)Oc2ccc(NC(=O)Nc3ccc4c(c3)OCO4)cc2C(=O)N([C@H](C)CO)C[C@@H]1C	/	48*	/	/	/	/
O=C(NCCc1c[nH]c2ccccc12)c1ccc(Cl)cc1	-5	39	-2	2	0	14
